An excerpt weighted towards active compounds, which were near 2.5% of everything screened.
MEKK2 mut-MEK5: signal of MEK5 binding to mutant human MEKK2 PB1 domain; bead flow cytometry, Alexa488-MEK5 binding to MEKK2 mutant; hit rate 0.35% among 290,000; percent response, % at 10 µM; in the data active = percent response above about 24%, passing the limit was not always enough
Rce1 inhib: blocks yeast Ras-converting enzyme; Q03530; yeast membranes, quenched prenylated peptide cleavage fluorescence; calls only; hit rate 0.27% among 290,000;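 active = fall in fluorescence gain of 50% or more versus controls, with final raw signal at or below 3038400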;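 also: plate controls were neutral control wells for no effect and wells lacking membranes for full effect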
Target sequence (Q03530 whole entry, looked up): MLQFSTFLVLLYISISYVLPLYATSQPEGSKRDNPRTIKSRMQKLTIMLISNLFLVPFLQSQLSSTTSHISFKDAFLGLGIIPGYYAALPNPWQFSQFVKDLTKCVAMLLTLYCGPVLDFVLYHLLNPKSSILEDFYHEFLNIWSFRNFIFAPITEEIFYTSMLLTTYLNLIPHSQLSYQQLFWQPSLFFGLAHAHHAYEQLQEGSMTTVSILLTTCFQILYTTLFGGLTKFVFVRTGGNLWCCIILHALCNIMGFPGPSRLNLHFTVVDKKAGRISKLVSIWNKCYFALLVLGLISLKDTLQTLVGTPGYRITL
MEKK3 PB1 HTS: raises or lowers MEK5 binding to the human MEKK3 PB1 domain. Q99759. bead-based flow cytometry, Alexa488-MEK5 binding to MEKK3; actives lie on both sides; 0 = blocked by unlabeled MEK5, 100 = vehicle. binding response (% of control), % at 10 µM. hit rate 1.4% among 290,000. AID 1529;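 active = binding response more than 3 SD above or below the average of its plate-row segment, actives on both sides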;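 also: Alexa488 bead fluorescence after subtracting the streptavidin-only scavenger bead signal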
UBC13 inh: blocks human UBC13 polyubiquitin chain formation | AID 485273 | hit rate 0.47% among 330,000 | inhibition, % at 20 µM | P61088 | TR-FRET; in the data active = inhibition above about 45%, passing the limit was not always enough
Target sequence (P61088 whole entry, looked up): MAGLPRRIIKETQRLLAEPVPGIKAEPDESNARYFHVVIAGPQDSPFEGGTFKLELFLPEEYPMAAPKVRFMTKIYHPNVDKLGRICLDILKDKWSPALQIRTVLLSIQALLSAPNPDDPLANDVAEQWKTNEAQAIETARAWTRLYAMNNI
MEKK2wt PB1 HTS: raises or lowers MEK5 binding to wildtype human MEKK2 PB1 domain; Q9Y2U5; bead flow cytometry, Alexa488-MEK5 binding to MEKK2 WT; actives lie on both sides; binding response (% of control), % at 10 µM; hit rate 1.1% among 290,000; in the data active = binding response below about 67% or above about 130%
MEKK2wt confirm: raises or lowers MEK5 binding to wildtype human MEKK2, retest; hit rate 2.4% among 5,900; AID 1892; binding response (% of control), % at 10 µM; shares compounds with MEKK3 PB1 HTS; bead flow cytometry, Alexa488-MEK5 binding to MEKK2 WT; actives lie on both sides; in the data active = binding response below about 16% or above about 210%; inactive = in between
MEKK2mut confirm: signal of MEK5 binding to mutant human MEKK2, retest; shares compounds with MEKK3 PB1 HTS; bead flow cytometry, Alexa488-MEK5 binding to MEKK2 mutant; percent response, % at 10 µM; hit rate 2% among 5,900; in the data active = percent response mostly above about 71%, no sharp cut-off; inactive = mostly below about 38%;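 also: higher means compound restores mutant binding toward wildtype level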
MEKK3-MEK5 inh: MEKK3-MEK5 PB1 inhibition, single concentration confirmation | shares compounds with MEKK3 PB1 HTS | binding response (% of control), % at 10 µM | bead flow cytometry, Alexa488-MEK5 binding to MEKK3; stronger effect = lower value | hit rate 1.8% among 5,900 | AID 1894;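 active = binding response below 72% of control, or above a set upper limit, though filed actives all read lower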;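 also: 100% = DMSO only wells and 0% = binding blocked by excess unlabeled MEK5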
* = called active by the depositor; [ ] = another dose, or the depositor's remark.

How did O=C(NCc1ccccc1)c1ccc(N2C(=O)C3CCCCC3C2=O)cc1 (stereo unspecified) do in these assays?
MEKK2 mut-MEK5: 1; Rce1 inhib: inactive; MEKK3 PB1 HTS: 142*; UBC13 inh: -10; MEKK2wt PB1 HTS: 105; MEKK2wt confirm: 104; MEKK2mut confirm: 5; MEKK3-MEK5 inh: 106

Results for O=C(N/N=C/c1c(O)n(-c2ccc(Cl)cn2)c(=O)c2ccccc12)c1ccncc1 ?
MEKK2 mut-MEK5: 0; Rce1 inhib: inactive; MEKK3 PB1 HTS: 135*; UBC13 inh: 6; MEKK2wt PB1 HTS: 107; MEKK2wt confirm: 100; MEKK2mut confirm: 1; MEKK3-MEK5 inh: 104

What do the screens show for `Cc1cc(C)cc(NC(=O)CSc2nc3nc(C)cc(C)n3n2)c1`?
UBC13 inh: 3

What do the screens show for `Cc1ccc(N(CC(=O)NC2CCCC2)C(=O)CNC(=O)c2cccs2)cc1F`?
MEKK2 mut-MEK5: -6; Rce1 inhib: inactive; MEKK3 PB1 HTS: 103; UBC13 inh: -9; MEKK2wt PB1 HTS: 104

How did O=C(N/N=C/c1c(O)n(-c2ccc(Cl)cn2)c(=O)c2ccccc12)C1CC1 do in these assays?
MEKK2 mut-MEK5: 14; Rce1 inhib: inactive; MEKK3 PB1 HTS: 98; UBC13 inh: 24; MEKK2wt PB1 HTS: 111

What do the screens show for `COC(C(=O)Nc1ccnn1C1CCN(Cc2nccs2)CC1)c1ccccc1` (stereo unspecified)?
MEKK2 mut-MEK5: 4; Rce1 inhib: inactive; MEKK3 PB1 HTS: 102; UBC13 inh: -2; MEKK2wt PB1 HTS: 103

How did COc1ccc(C2CC(=O)OC3=C2C(=O)CC(C)(C)C3)c(OC)c1 (stereo unspecified) do in these assays?
MEKK2 mut-MEK5: -2; Rce1 inhib: inactive; MEKK3 PB1 HTS: 69*[inhibitor]; UBC13 inh: 0; MEKK2wt PB1 HTS: 80; MEKK2wt confirm: 93; MEKK2mut confirm: 1; MEKK3-MEK5 inh: 96

How did COc1ccccc1C(=O)Nc1ccc2c(c1)nc(CN1CCN(C(C)=O)CC1)n2C do in these assays?
MEKK2 mut-MEK5: -12; Rce1 inhib: inactive; MEKK3 PB1 HTS: 67*[inhibitor]; UBC13 inh: 1; MEKK2wt PB1 HTS: 68; MEKK2wt confirm: 106; MEKK2mut confirm: 3; MEKK3-MEK5 inh: 104

What do the screens show for `COc1cc(/C=N/NC(=O)CCc2c(C)n[nH]c2C)ccc1O`?
MEKK2 mut-MEK5: 6; Rce1 inhib: inactive; MEKK3 PB1 HTS: 123*; UBC13 inh: 3; MEKK2wt PB1 HTS: 111; MEKK2wt confirm: 104; MEKK2mut confirm: 5; MEKK3-MEK5 inh: 104

Results for CCOC(=O)c1[nH]c(C)c(C(=O)NCc2ccco2)c1C ?
MEKK2 mut-MEK5: 2; Rce1 inhib: inactive; MEKK3 PB1 HTS: 101; UBC13 inh: -1; MEKK2wt PB1 HTS: 102

Results for O=S(=O)(Nc1nc2ccccc2nc1Nc1ccc(N2CCOCC2)cc1)c1cc(Cl)ccc1Cl ?
MEKK2 mut-MEK5: 0; Rce1 inhib: inactive; MEKK3 PB1 HTS: 150*; UBC13 inh: -27; MEKK2wt PB1 HTS: 102; MEKK2wt confirm: 105; MEKK2mut confirm: 7; MEKK3-MEK5 inh: 105

Results for CC(=O)Nc1nc(NC(=O)/C=C/c2ccccc2)n(-c2ccccc2)n1 ?
MEKK2 mut-MEK5: 2; Rce1 inhib: inactive; MEKK3 PB1 HTS: 140*; UBC13 inh: 4; MEKK2wt PB1 HTS: 105; MEKK2wt confirm: 104; MEKK2mut confirm: -3; MEKK3-MEK5 inh: 104

How did COCCNC(=O)C(OC(=O)c1ccco1)c1ccccc1Cl (stereo unspecified) do in these assays?
MEKK2 mut-MEK5: 4; Rce1 inhib: inactive; MEKK3 PB1 HTS: 107; UBC13 inh: 0; MEKK2wt PB1 HTS: 108

Source: PubChem
